TDP1 inh: qHTS Assay for Inhibitors of Tyrosyl-DNA Phosphodiesterase (TDP1); Potency, µM (series often up to 130 µM), inactives show at the highest dose activity change, negative = inhibition, actives largely listed as inhibitors; AID 485290, 2010; 350,000 tested, 0.28% active; Tyrosyl-DNA phosphodiesterase 1 (Homo sapiens), Q9NUW8; recombinant TDP1, AlphaScreen DNA substrate cleavage; note: % is set by controls: 0 for no effect and ±100 for the full control effect; nearly all actives have a fitted effect of over 40% in size
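E. coli-derived human Tdp1, 1 nM final. Cpd preinc 15 min RT; substrate 15 nM final, 5 min RT; AS bead mix 10 ug/ml final, 10 min RT. Signal loss = tyrosine-FITC cleavage. No-enzyme wells = max signal.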
G9a block: qHTS Assay for Inhibitors of Histone Lysine Methyltransferase G9a; Histone-lysine N-methyltransferase EHMT2 (Homo sapiens), Q96KQ7; AID 504332, 2011; Potency, µM (titrated, usually from 102 µM), without a hit: top-dose activity, negative = inhibition, actives largely listed as inhibitors; 350,000 tested, 8.8% active; G9a H3K9 monomethylation, AlphaScreen, 2 h; note: % is set by controls: 0 for no effect and ±100 for the full control effect; nearly all actives have a fitted effect of over 75% in size
Target sequence (Q96KQ7 913-1193 limits assumed): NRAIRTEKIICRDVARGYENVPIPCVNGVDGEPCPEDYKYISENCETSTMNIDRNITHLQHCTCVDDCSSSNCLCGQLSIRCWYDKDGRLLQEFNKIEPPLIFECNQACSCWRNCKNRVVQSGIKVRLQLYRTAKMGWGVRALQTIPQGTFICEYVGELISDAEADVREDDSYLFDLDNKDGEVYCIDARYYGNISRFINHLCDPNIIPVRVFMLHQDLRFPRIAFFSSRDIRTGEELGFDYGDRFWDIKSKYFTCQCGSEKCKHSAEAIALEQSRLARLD
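Readings reflect AlphaScreen signal from monomethyl-H3K9 antibody detection. HMT at 20 nM; substrate b-H3K9 500 nM; cofactor SAM 20 uM; 2 h RT reaction; compounds tested as titrations in qHTS with 15 min preincubation.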
HP1b binding inh: HTS for Inhibitors of HP1-beta Chromodomain Interactions with Methylated Histone Tails; AlphaScreen HP1-beta / biotin-H3K9me3 peptide binding; Potency, µM (highest dose often 114 µM), for inactives: at the highest dose activity change, negative = inhibition, actives largely listed as inhibitors; 390,000 tested, 0.56% active; AID 540317, 2011; note: nearly all actives have a fitted effect of over 70% in size
Target sequence (P83916 whole entry, looked up): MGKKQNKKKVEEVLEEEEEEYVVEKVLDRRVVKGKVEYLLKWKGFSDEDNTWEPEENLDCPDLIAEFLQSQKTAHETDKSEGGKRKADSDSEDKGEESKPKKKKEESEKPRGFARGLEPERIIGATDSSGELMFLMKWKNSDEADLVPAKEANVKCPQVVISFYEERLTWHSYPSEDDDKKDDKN
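AlphaScreen: HP1-beta (50 nM) preformed 30 min with biotin-H3(1-18)K9me3 peptide (50 nM) in PBS pH 7.4, 0.01% Tween-20. Compound added for 30 min at RT, then streptavidin donor/nickel chelate acceptor beads (10 ug/mL) for 30 min.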
JMJD2A Tudor inh: qHTS Assay for Inhibitors of JMJD2A-Tudor Domain | Lysine-specific demethylase 4A (Homo sapiens), O75164 | AlphaScreen JMJD2A-Tudor / H3K4me3 peptide binding | Potency, µM (series often up to 114 µM), without a hit: at the highest dose activity change, negative = inhibition, usual class: inhibitors | 390,000 tested, 4.4% active; note: % is set by controls: 0 for no effect and ±100 for the full control effect; nearly all actives have a fitted effect of over 50% in size
Sfp PPTase inh: qHTS Assay for Inhibitors of Bacillus subtilis Sfp phosphopantetheinyl transferase (PPTase). 4'-phosphopantetheinyl transferase ffp (Bacillus subtilis), Q9F4F7. Biochemical Sfp PPTase activity, qHTS. Potency, µM, without a hit: largest response in the series, negative = inhibition, actives largely listed as inhibitors. 310,000 tested, 3.5% active. AID 1490, 2009;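 note: the enzyme is Sfp with the accession as filed and its product quenches rhodamine fluorescence; 0% = enzyme reaction without inhibitor and -100% = no enzyme wells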
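Compounds were incubated with enzyme (final 15 nM) for 15 min at room temperature before substrate addition started the reaction. Fluorescence at 525 nm excitation, 598 nm emission was recorded immediately and after 30 minutes.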
BAZ2B inh: qHTS Assay for Inhibitors of BAZ2B | Bromodomain adjacent to zinc finger domain protein 2B (Homo sapiens), Q9UIF8 | AlphaScreen BAZ2B-H3K14Ac peptide displacement | Potency, µM (doses to about 114 µM), without a hit: top-dose activity change, negative = inhibition, hits mostly inhibitors | 360,000 tested, 4.4% active; note: % is set by controls: 0 for no effect and ±100 for the full control effect; nearly all actives have a fitted effect of over 60% in size
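In this displacement format the biotinylated H3(5-23) peptide acetylated at Lys14 serves as ligand at 50 nM, with BAZ2B at 50 nM in PBS pH 7.4 containing 0.01% Tween-20. Donor and acceptor beads are 10 ug/mL final.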
An asterisk follows results filed as active; ? = inconclusive; . = not tested or not shown; [ ] = remark or other dose. Shown are actives, neighbours in structure and some others; about 12% of the full set was active somewhere. Calls come from the whole dose curve; as a rule, active = well fitted curve in the direction sought with a large enough effect; inconclusive = small, poorly fitted or top-dose-only effect, or another doubt; inactive = no such curve, though single readings can be large; an effect the other way counts as inactive or inconclusive. Potency is the fitted concentration of half-maximal effect.

SMILES	TDP1 inh	G9a block	HP1b binding inh	JMJD2A Tudor inh	Sfp PPTase inh	BAZ2B inh
Clc1ccc(-c2nnc3sc(Cc4cccs4)nn23)c(Cl)c1	10%	40µM*	37%	-22%	1%	-32%
COc1cc(C2C(C(C)=O)=C(O)C(=O)N2CCN2CCOCC2)ccc1O (configuration not stated)	-4%	50µM*	19%	-22%	-2%	-4%
O=C(CCN1C(=O)/C(=C/c2ccc(Cl)cc2)SC1=S)Nc1ccc(C(=O)O)cc1	.	?	71µM*	?	-4%	-16%
COc1ccc(-n2ncc3c(NCc4cccs4)ncnc32)cc1	-9%	5%[12.7 µM]	26%	-8%	4%	-10%
CCc1ccccc1NC(=O)CCC(=O)c1cccs1	5%	12%	28%	-14%	2%	-20%
Cc1ccccc1OCc1n[nH]c(=S)n1-c1ccccc1	5%	10µM*	16%	-34%	6%	-31%
CCOc1ccc(-n2c(=O)c3c4c(sc3n(CC(=O)Nc3cccc(C(F)(F)F)c3)c2=O)CCCCC4)cc1	2%	3%[59 µM]	29%	-7%	.	-2%
CCCCC(=O)NC(=S)Nc1cccc(NC(=O)c2ccccc2)c1	5%	50µM*	29%	-2%	7%	-18%
CCOC(=O)c1cnn(-c2ccc(OC)cc2)c1C1CCN(C(=O)OC(C)(C)C)CC1	-2%	-2%[59 µM]	41%	-4%	.	.
CCCCN1C(=O)NC(c2cccc([N+](=O)[O-])c2)C(C(=O)OCC)=C1C (configuration not stated)	.	.	61%	-17%	.	.
CCOc1ccc(NC(=O)Cn2c(=O)n(CCC(=O)NCCc3ccccc3)c(=O)c3ccccc32)cc1	0%	-4%[59 µM]	23%	-11%	.	0%
Cc1cc(C)c(C#N)c(SCC(=O)N2CCN(Cc3ccccc3)CC2)n1	3%	?	39%	-10%	1%	-9%
Cc1ccc(NC(=O)CN2C(=O)CSc3ccc(S(=O)(=O)N4CCCCC4)cc32)cc1	6%	-4%[59 µM]	25%	-29%	16%	-13%
CCOC(=O)C1=CC[C@@H](c2ccccc2Cl)N(S(=O)(=O)c2ccc(C)cc2)[C@H]1C(=O)OCC	-1%	6%[0.501 µM]	38%	6%	.	5%
COc1ccc2c(c1)C(=O)[C@@H](OC(=O)NS(=O)(=O)c1ccc(C)cc1)[C@H](c1ccc(OC)c(Br)c1)O2	4%	.	.	.	-5%	.
CCOC(=O)c1sc(N2N=C(C)C(N=Nc3cccc(C)c3)C2=O)nc1C (configuration not stated)	.	50µM*	-1%	-26%[11.4 µM]	-22%	-33%
CCCCCn1c(NCc2ccccc2OC)nc2ccccc21	-2%	-11%[59 µM]	32%	-24%	.	-19%
Cc1noc(C)c1COc1ccc(C(=O)N2CCN(c3ccccn3)CC2)cc1	.	20%[0.501 µM]	13%	-15%	.	9%
O=C(Nc1cc(Cl)ccc1-n1cncn1)c1cc(F)cc(F)c1	-7%	50µM*	12%	-5%	.	9%
COC(=O)c1ccc(NC(=O)CCc2c(C)nc3c(c(C)nn3C(C)(C)C)c2C)cc1	5%	14%[59 µM]	42%	-2%	.	-22%
CC1CCCC(C)N1/N=C/c1ccc(N(C)C)cc1 (configuration not stated)	1%	40µM*	-10%	-30%	0%	-27%
COc1cc(OC)cc(C(=O)OCC(=O)NCc2ccco2)c1	-8%	?	-7%	?	.	50µM*
CSc1ccc(C(=O)C2CCCN(C(=O)CCc3c(C)nn(C)c3C)C2)cc1 (configuration not stated)	.	.	14%	-9%	.	.
Cn1c(=O)[nH]c(=O)c2c1nc(SCCO)n2CC(O)COc1ccccc1 (configuration not stated)	0%	16µM*	?	-21%	5µM*	-26%
CC(SC#N)C(=O)C12CC3CC(CC(C3)C1)C2 (configuration not stated)	3%	-15%	88%	15%	-2%	10%
SMILES	TDP1 inh	G9a block	HP1b binding inh	JMJD2A Tudor inh	Sfp PPTase inh	BAZ2B inh
CC(=O)Nc1cccc(C(=O)/C=C/c2ccco2)c1	-12%	14µM*	6%	-12%	14µM*	-2%
CCn1cnc2c(Nc3ccc(CC(=O)N=C(N)N)cc3)nc(C#N)nc21	-3%	.	.	-21%	.	.
NC1=NC(=O)/C(=C/c2ccccc2OS(=O)(=O)c2ccccc2)S1	3%	?	20%	-18%	0%	-9%
O=C(c1ccccc1F)N1CCN(c2ccc([N+](=O)[O-])cc2-n2cccc2)CC1	5%	.	9%	?	-12%	22µM*
COc1cc2c(cc1OC)C(c1ccccc1[N+](=O)[O-])N(C(C)=O)CC2 (configuration not stated)	.	-2%[0.501 µM]	13%	-16%	45µM*	6%
N#Cc1ccccc1CSc1nnc2ccc3ccccc3n12	-4%	-7%[59 µM]	24%	-5%	.	-9%
COc1ccc(NC(=S)Nn2cnnc2)c(OC)c1	8%	5µM*	?	?	18µM*	?
O=C(Nc1ccc2c(c1)S(=O)(=O)N=C1CCCCCN12)c1ccccc1Cl	-3%	-33%	10%	-14%	7%	.
Cc1ccc2c(=O)cc(C(=O)Nc3c(C)cccc3C)oc2c1	2%	?	25%	3%	.	0%
O=C1NC(=S)SC1=Cc1ccc(F)cc1	.	.	-3%	-31%	.	.
Cc1nc2c3cc(F)ccc3n(Cc3ccccc3F)c2s1	5%	-26%[59 µM]	-22%	23%	18µM*	50µM*
COc1ccc(S(=O)(=O)Nc2cccc(-c3ccc(N4CCCC4)nn3)c2)c(OC)c1	5%	7.9µM*	-35%[57 µM]	-30%	.	-10%
CCCc1ccc(OCc2ccc(C(=O)Nc3ccccc3C(=O)OC)o2)cc1	-3%	65%[59 µM]	68%	37%	.	11%
COC(=O)c1ccc(C(=O)OC)c(NC(=O)/C=C/C(=O)O)c1	-4%	?	6%	-11%	40µM*	8%
CCOC(=O)c1cc(-c2ccccc2)n(CC(=O)Nc2ccc(CC)cc2)c1C	0%	1%[59 µM]	10%	-15%	.	2%
CCCCCCCCCCOC(=O)Cn1c(COc2ccccc2)[n+](C)c2ccccc21	.	-12%	16%	-28%	40µM*	-2%
Oc1ccc(/C=N/Nc2ccccc2)cc1	0%	25µM*	?	22µM*	4%	-25%

Source: PubChem
